FGF22 binding-1 – binders of human FGF22 protein, primary screen, FGF22 synaptogenesis inhibitor project, biophysical, thermal shift, single point. Fibroblast growth factor 22 (Homo sapiens), Q9HCT0. recombinant FGF22 thermal shift, SYPRO orange fluorescence; percent of sucrose octasulfate shift, DMSO zero. activity (Tm shift, normalised), % at 9.99 µM. 1.5% of 340,000 active. AID 651658, 2012;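 active = mean Tm shift, scaled 0 neutral to 100 positive control, at about 1.3% or above, every replicate too, limit read from the data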
Target sequence (Q9HCT0 whole entry, looked up): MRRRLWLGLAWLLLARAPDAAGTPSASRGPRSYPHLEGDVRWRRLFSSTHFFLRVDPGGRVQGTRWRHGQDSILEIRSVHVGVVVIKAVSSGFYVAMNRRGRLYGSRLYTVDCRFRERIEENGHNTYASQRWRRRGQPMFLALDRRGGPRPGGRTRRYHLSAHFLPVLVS
Vif inh – HIV Vif self-association inhibitors, primary screen, imaging, HEK293T, single point; HEK293T cells, Vif self-association by quenched fluorescence, 24 h; inhibition, % at 7.49 µM; 0.35% of 340,000 active; AID 602346, 2012; in the data active = inhibition above about 50%, passing the limit was not always enough
F508del corr – F508del CFTR correction, initial screen, CFBE line, single point. 0.36% of 350,000 active. AID 720511, 2013. activity (quench increase), % at 7.58 µM. CFBE cells, YFP halide quenching; stimulated with forskolin plus potentiator P3; % fluorescence drop versus neutral controls;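 active = mean added fluorescence quench of at least 8% versus neutral control, with both replicates also reaching 8%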;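 also: cells transiently co-express mutant CFTR-F508del with the halide-sensitive YFP; corrector assay measuring rescue of mutant channel to the surface after 24 h compound exposure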
FGF22 binding-2 – binders of human FGF22 protein, dose response, FGF22 synaptogenesis inhibitor project, biophysical, thermal shift, cherry-pick retest; 2% of 1,000 active; shares compounds with FGF22 binding-1; recombinant FGF22 thermal shift, SYPRO orange fluorescence; thermal shift activity, °C (ΔTm) at 38 µM; AID 720646, 2013;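 active = fitted rise in melting shift crosses a set limit at or below the top valid dose tested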
FGF22 TSA DP – binders of human FGF22 protein, dose response, FGF22 synaptogenesis inhibitor project, biophysical, thermal shift, dry powder; shares compounds with FGF22 binding-1; Thermal shift assay, SYPRO orange, melting temperature shift; Tm shift (activity), % at 38 µM; 50 tested, under 10 active;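 active = compounds whose fitted dose curve of melting temperature shift rises past a set threshold within the tested doses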
TSA no protein – compound-only thermal shift signal without protein, dose response, artefact control for FGF22 binder project, biochemical, cherry-picked samples, RT-PCR instrument; AC50, µM (top dose mostly 38 µM); compound-only SYPRO orange thermal shift counter-screen, no protein; shares compounds with FGF22 binding-1; 2% of 1,000 active;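 active = rising signal whose fitted curve reaches the 0.54 level within the top valid dose, showing a melting point, actives reach about 13 µM in these data; inactive = the rest, including activity in the opposite direction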; also: value is where the raw curve crosses a fixed level and not half-maximal
Active calls of the source: *; [ ] = another dose, or the depositor's remark. In the library only some 1.7% were active in any assay of this set; here they are far more common.

How did O=C(C[C@H]1C=C[C@@H](NC(=O)C2CCOCC2)[C@@H](CO)O1)NCC1CC1 do in these assays?
FGF22 binding-1: 0.6; F508del corr: 0.1

How did COc1cc(/C=C2\CCn3c2nc2cc(C(=O)O)ccc2c3=O)ccc1OC(F)F do in these assays?
FGF22 binding-1: 1.4*; Vif inh: 4.2; F508del corr: -1.3; FGF22 binding-2: 0.174; TSA no protein: inactive

Results for CC(=O)Nc1cccc(NC(=O)c2ccc3[nH]c(C)c(C)c3c2)c1 ?
FGF22 binding-1: 1.9*; Vif inh: 0.0; F508del corr: -3.2; FGF22 binding-2: -0.012; FGF22 TSA DP: -0.2; TSA no protein: inactive

Results for Cc1ccc(CNC(=S)Nc2cc(C(=O)O)ccc2C)cc1 ?
FGF22 binding-1: 0.0; Vif inh: -2.1; F508del corr: 4.8

How did CCOc1ccc(N2C(=O)C(CC(=O)Nc3ccccc3)N(Cc3ccccn3)C2=S)cc1 (configuration not stated) do in these assays?
FGF22 binding-1: 1.5*; Vif inh: -0.1; F508del corr: -2.9; FGF22 binding-2: 0.577; TSA no protein: inactive

Results for Cc1ccc(-n2nc(CC#N)c(C#N)c2N)cc1 ?
Vif inh: 0.4

Results for CC(=O)c1c(C)nc(-c2ccc(OCC(=O)Nc3ccc(F)cc3)cc2)n1O ?
FGF22 binding-1: 2.3*; Vif inh: -14.4; F508del corr: -5.1; FGF22 binding-2: -0.138; TSA no protein: inactive

What do the screens show for `Cc1ccc2nc(N(CCCN(C)C)C(=O)c3ccc(S(=O)(=O)N4CCCCCC4)cc3)sc2c1`?
FGF22 binding-1: 0.0; Vif inh: 2.5; F508del corr: -0.4

What do the screens show for `COc1ccc(CN(C)C[C@H]2Oc3ccc(NC(=O)Cc4ccccc4)cc3C(=O)N([C@H](C)CO)C[C@@H]2C)cc1`?
FGF22 binding-1: 1.5*; F508del corr: 0.6; FGF22 binding-2: 0.128[42 µM]; TSA no protein: inactive

What do the screens show for `C[C@@H]1CCCCO[C@@H](CN(C)C(=O)CCCN(C)C)[C@@H](C)CN([C@@H](C)CO)C(=O)c2cc(NC(=O)C3CCCCC3)ccc2O1`?
FGF22 binding-1: 1.1; F508del corr: -2.7

How did CC(C)(CNS(=O)(=O)c1ccc2c(c1)OCCO2)N1CCOCC1 do in these assays?
FGF22 binding-1: 1.4*; Vif inh: 4.8; F508del corr: -1.9; FGF22 binding-2: -0.061; TSA no protein: inactive

How did COC(=O)CCC(=O)NC(=S)Nc1sc(C)c(C)c1C(N)=O do in these assays?
Vif inh: 24.2

Results for CCC(=O)N(C)C[C@H]1Oc2ncc(C#Cc3ccccc3)cc2C(=O)N([C@@H](C)CO)C[C@H]1C ?
FGF22 binding-1: 0.0; F508del corr: 2.4

Results for O=C(CN1CCOCC1)N[C@H]1CC[C@@H](CCn2cc(C3CCCCC3)nn2)O[C@@H]1CO ?
F508del corr: 0.8

What do the screens show for `O=C(NCc1cn(-c2ccccc2)nc1-c1ccccc1)c1cc([N+](=O)[O-])cc([N+](=O)[O-])c1`?
Vif inh: -3.7

What do the screens show for `O=C(Nc1ccccc1)N1C[C@@H]2[C@H](c3ccccc31)[C@@H](CO)N2C(=O)c1ccncc1`?
FGF22 binding-1: 0.8; F508del corr: -4.3

Results for COc1cc(C2C3=C(COC3=O)Oc3cc4c(cc32)OCO4)ccc1OC(C)=O (configuration not stated) ?
FGF22 binding-1: -0.1; Vif inh: 3.7; F508del corr: 3.8

From PubChem BioAssay
